Counter-ions that a name gives are not always drawn.
The compounds below were run on thyroid hormone receptor (endogenous TRα and TRβ). Conditions: read-out: Average AC50 (uM) GH3-TRE-Antag, antagonist mode, 1 nM T3, no GH3 cytotoxicity hit.
Parameters: species or system GH3-TRE-Luc (rat pituitary); GH3-TRE-Luc luciferase reporter, antagonist mode against 1 nM T3, loss of signal, qHTS

SMILES	AC50
CCCCOCCOC(=O)COc1cc(Cl)c(Cl)cc1Cl [2,4,5-T-butotyl]	80.4 µM
COc1ccc(N=[N+]([O-])c2ccc(OC)cc2)cc1 [4-Azoxyanisole]	30.2 µM
Clc1ccc(Cn2c(CN3CCCC3)nc3ccccc32)cc1 [Clemizole hydrochloride]	13.3 µM
O=C(CCCCCCCCC#CI)Oc1ccccc1 [Phenyl 11-iodo-10-undecynoate]	21.5 µM
CC1(C)[C@H](C=C(Cl)Cl)[C@H]1C(=O)O[C@H](C#N)c1cccc(Oc2ccccc2)c1 [Cypermethrin]	> 50 µM
C[C@]12CC[C@@H]3c4ccc(O)cc4CC[C@H]3[C@@H]1CC[C@@H]2O [17beta-Estradiol]	31.7 µM
